# Test results published in the supplement of paper PMC9135407.
# “And” between values parts separate entries of the source, which are not always exact repeats. Equal values may be shown once. Where a name gives a salt, the structure may show the parent alone. Out of some 5,800 compounds screened, about 620 (11%) showed activity. The sample as a whole holds a higher share of actives than the screen did. Unmarked numbers belong to inactive results.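 Rule for the calls: active = score above a cut-off or among the top three wells of a plate; in these data no inactive exceeds 0.85.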
# System: primary human hepatic stellate cells (donor 1)
# Assay: scaled lipid accumulation score (0 = DMSO-like, 1 = nortriptyline-like); higher = stronger HSC inactivation (lipid re-accumulation), active = hit call of the paper
# Conditions: 48 h
# [1] = library stock concentration: 10 mM
# [2] = library stock concentration: 80 uM
# [3] = library stock concentration: 400 uM
# [4] = library stock concentration: 2 mM
# [5] = library stock concentration: 1 mM
# [6] = library stock concentration: 3.33 mM
structure (smiles),measurement,setting,value
C[N+](C)(C)CCOP(=O)(O)OP(=O)([O-])OC[C@H]1O[C@@H](n2ccc(N)nc2=O)[C@H](O)[C@@H]1O [Cytidine 5'-diphosphocholine sodium salt hydrate],scaled lipid accumulation score,[1],≤ -0.07
C[N+](C)(C)CCOP(=O)(O)OP(=O)([O-])OC[C@H]1O[C@@H](n2ccc(N)nc2=O)[C@H](O)[C@@H]1O [Citicoline],scaled lipid accumulation score,[1],≤ -0.027
CO[C@H]1C=C[C@@]23c4cc5c(cc4CN(C[C@@H]2O)[C@H]3C1)OCO5 [Crinamine],scaled lipid accumulation score,[1],0.74
Cc1ccc(Nc2cc(-c3cccc(N4C(=O)c5ccccc5C4=O)c3)ncn2)cc1NS(C)(=O)=O,scaled lipid accumulation score,[2],0.083
same,scaled lipid accumulation score,[3],≤ -0.016
same,scaled lipid accumulation score,[4],≤ -0.016
same,scaled lipid accumulation score,[1],0.08
CCCCCC(O)/C=C/C1C(O)CC(O)C1CCCCC(CC(=O)O)OC (stereo not drawn) [3-methoxy Prostaglandin F1.alpha.],scaled lipid accumulation score,[5],≤ 0
CCCCCCCCCCCCCCC(=O)N[C@H]1CCOC1=O [N-pentadecanoyl-L-Homoserine lactone],scaled lipid accumulation score,[5],≤ 0
c1ccc2c(c1)CCC[C@H]2Nc1nc2ccccc2[nH]1 [NS8593 hydrochloride],scaled lipid accumulation score,[1],0.362
CCCCNC(=O)NS(=O)(=O)c1ccc(CO)cc1 [4-hydroxy Tolbutamide],scaled lipid accumulation score,[5],0.012
COc1ccc(NS(=O)(=O)c2sc3ccc(Cl)cc3c2C)cc1N1CCNCC1 [listing 1 of 2 here],scaled lipid accumulation score,[1],1.31 (active)
COc1ccc(NS(=O)(=O)c2sc3ccc(Cl)cc3c2C)cc1N1CCNCC1 [listing 2 of 2 here],scaled lipid accumulation score,[6],0.383
COc1ccc(NS(=O)(=O)c2ccc(I)cc2)cc1N1CCN(C)CC1,scaled lipid accumulation score,[1],0.604
CCCCCCCCCCCCCCCCCCCCCC(=O)NCCO [Docosanoyl Ethanolamide],scaled lipid accumulation score,[5],≤ 0
C[C@]12CC[C@@H]3c4ccc(OC(=O)c5ccccc5)cc4CC[C@H]3[C@@H]1CC[C@@H]2O [Estradiol benzoate],scaled lipid accumulation score,library stock concentration: 5.3 mM,≤ 0
C[C@]12CC[C@@H]3c4ccc(OC(=O)c5ccccc5)cc4CC[C@H]3[C@@H]1CC[C@@H]2O [Estradiol Benzoate],scaled lipid accumulation score,[6],≤ 0
same,scaled lipid accumulation score,[1],0.155
COc1ccc2c(c1)CCC1C2CCC2(C)C(NCCCCCCN3C(=O)C=CC3=O)CCC12 (stereo not drawn),scaled lipid accumulation score,[5],≤ 0
same,scaled lipid accumulation score,[1],0.397
COc1ccc2c(c1)CCC1C2CC[C@@]2(C)C1CC[C@@H]2NCCCCCCN1C(=O)CCC1=O (stereo partly drawn),scaled lipid accumulation score,[1],0.875 (active)
CN1c2cc(O)c(N=NC(N)=O)cc2CC1S(=O)(=O)O (stereo not drawn) [Carbazochrome sodium sulfonate (AC-17)],scaled lipid accumulation score,[6],≤ 0
same,scaled lipid accumulation score,[1],≤ 0
c1ccc(CNc2nc(NCc3ccccc3)c3ccccc3n2)cc1,scaled lipid accumulation score,[6],0.706
same,scaled lipid accumulation score,[1],0.074
CC(=O)NCCCCCC(=O)O [Acexamic acid],scaled lipid accumulation score,[1],0.236
CC(C)CCOc1ccc(NC(=S)Nc2ccc(OCCC(C)C)cc2)cc1 [Thiocarlide],scaled lipid accumulation score,[5],≤ 0
CN1C(=O)CC[C@H]1c1cccnc1 [Cotinine],scaled lipid accumulation score,[1],≤ 0
same,scaled lipid accumulation score,library stock concentration: 11.3 mM,≤ -0.001
CN1C(=O)CC[C@H]1c1cccnc1 [Cotinine (-)],scaled lipid accumulation score,,≤ 0
CN1C(=O)CC[C@H]1c1cccnc1 [(-)-Cotinine],scaled lipid accumulation score,[1],≤ 0 and 0.057
O=c1ccc2ccccc2o1 [Coumarin],scaled lipid accumulation score,[6],≤ 0
same,scaled lipid accumulation score,[1],≤ 0 and 0.012
O=c1ccc2cc(O)c(O)cc2o1 [Esculetin],scaled lipid accumulation score,,≤ 0
same,scaled lipid accumulation score,[1],≤ 0
"O=Nc1ccc2oc(=O)ccc2c1 [6-Nitroso-1,2-benzopyrone]",scaled lipid accumulation score,[1],0.9 (active)
CC(C)n1c(/C=C/C(O)CC(O)CC(=O)O)c(-c2ccc(F)cc2)c2ccccc21 (stereo not drawn) [Fluvastatin Sodium],scaled lipid accumulation score,[6],0.188
same,scaled lipid accumulation score,[1],0.219
CC(C)n1c(/C=C/C(O)CC(O)CC(=O)O)c(-c2ccc(F)cc2)c2ccccc21 (stereo not drawn) [fluvastatin],scaled lipid accumulation score,[1],0.549
CC(C)n1c(/C=C/C(O)CC(O)CC(=O)O)c(-c2ccc(F)cc2)c2ccccc21 (stereo not drawn) [Fluvastatin sodium salt],scaled lipid accumulation score,,0.403
COc1cc(C)c(Cc2cnc(N)nc2N)cc1OC,scaled lipid accumulation score,[1],≤ 0
Clc1ccc2c(N3CCN(CCCN4CCN(c5ccnc6cc(Cl)ccc56)CC4)CC3)ccnc2c1 [Piperaquine tetraphosphate tetrahydrate],scaled lipid accumulation score,[1],0.316
CCN(CC)CCCC(C)Nc1ccnc2cc(Cl)ccc12 (stereo not drawn) [Chloroquine diphosphate],scaled lipid accumulation score,,0.679
same,scaled lipid accumulation score,[1],≤ 0 and 0.428
O=C(OCC(O)CO)c1ccccc1Nc1ccnc2cc(Cl)ccc12 (stereo not drawn) [Glafenine hydrochloride],scaled lipid accumulation score,,≤ 0
CCN(CCO)CCCC(C)Nc1ccnc2cc(Cl)ccc12 (stereo not drawn) [Hydroxychloroquine sulfate],scaled lipid accumulation score,[1],0.161
CCN(CC)Cc1cc(Nc2ccnc3cc(Cl)ccc23)ccc1O.Cl.Cl.O.O [Amodiaquin dihydrochloride dihydrate],scaled lipid accumulation score,,1.22 (active)
CCN(CC)CCCC(C)Nc1ccnc2cc(Cl)ccc12 (stereo not drawn) [Chloroquine phosphate],scaled lipid accumulation score,library stock concentration: 6.3 mM,0.285
O=C(OCC(O)CO)c1ccccc1Nc1ccnc2cc(Cl)ccc12 (stereo not drawn) [Glafenine],scaled lipid accumulation score,[1],≤ 0
Cc1nc2cc3nc(-c4cccs4)cnc3cc2n1C,scaled lipid accumulation score,[6],≤ 0
Cc1csc(-c2nnc(Nc3ccc(Oc4ncccc4-c4ccnc(N)n4)cc3)c3ccccc23)c1,scaled lipid accumulation score,[6],≤ 0
same,scaled lipid accumulation score,[1],≤ 0
CCCCCCCCCCCCCCCCC/C=C/C(=O)O [.DELTA.2-trans Eicosenoic Acid],scaled lipid accumulation score,[5],≤ 0
O=C(Nc1ccc([N+](=O)[O-])cc1Cl)c1cc(Cl)ccc1O [Niclosamide] [listing 1 of 2 here],scaled lipid accumulation score,,0.776
O=C(Nc1ccccc1)c1ccccc1O [Salicylanilide],scaled lipid accumulation score,[6],≤ 0
same,scaled lipid accumulation score,library stock concentration: 9.4 mM,0.019
same,scaled lipid accumulation score,[1],0.041
O=C(Nc1cc(C(F)(F)F)cc(C(F)(F)F)c1)c1cc(Cl)ccc1O [listing 1 of 3 here],scaled lipid accumulation score,[6],0.722
O=C(Nc1cc(C(F)(F)F)cc(C(F)(F)F)c1)c1cc(Cl)ccc1O [IKK-2 Inhibitor V],scaled lipid accumulation score,[6],≤ 0
O=c1oc(-c2ccc(C(F)(F)F)cc2)nn1Cc1cc(Cl)ccc1O,scaled lipid accumulation score,[1],0.172
O=C(Nc1ccc([N+](=O)[O-])cc1Cl)c1cc(Cl)ccc1O [Niclosamide] [listing 2 of 2 here],scaled lipid accumulation score,library stock concentration: 6.1 mM,1.15 (active)
same,scaled lipid accumulation score,[1],1.08 (active)
Cc1oncc1C(=O)Nc1ccc(C(F)(F)F)cc1 [Leflunomide],scaled lipid accumulation score,,≤ 0
same,scaled lipid accumulation score,[2],0.045
same,scaled lipid accumulation score,[3],≤ 0
same,scaled lipid accumulation score,[4],≤ 0
same,scaled lipid accumulation score,[6],≤ 0
O=C(Nc1cc(C(F)(F)F)cc(C(F)(F)F)c1)c1cc(Cl)ccc1O [listing 2 of 3 here],scaled lipid accumulation score,[1],1.61 (active)
O=C(Nc1cc(C(F)(F)F)cc(C(F)(F)F)c1)c1cc(Cl)ccc1O [listing 3 of 3 here],scaled lipid accumulation score,[1],1.1 (active)
O=C(Nc1ccccc1)c1cc([N+](=O)[O-])ccc1Cl,scaled lipid accumulation score,[5],≤ 0
same,scaled lipid accumulation score,[6],0.023
same,scaled lipid accumulation score,[1],≤ 0 and 0.358 and 0.105
C[C@]12CC[C@@H]3c4ccc(O)cc4CC[C@H]3[C@@H]1C[C@H](O)[C@@H]2O,scaled lipid accumulation score,[1],≤ 0
O=C1CCC(c2ccc(-n3ccnc3)cc2)=NN1 [Imazodan],scaled lipid accumulation score,[1],≤ -0.07
CC(C)n1cnc2c(NCc3ccccc3)nc(NCCCO)nc21 [Bohemine],scaled lipid accumulation score,[2],≤ -0.001
same,scaled lipid accumulation score,[3],≤ -0.001
same,scaled lipid accumulation score,[4],≤ -0.001
same,scaled lipid accumulation score,[6],≤ 0
same,scaled lipid accumulation score,[1],0.099
Cc1cc(OCc2nnc(SC3CCCC3)n2-c2cccnc2)ccc1-c1ccc(S(C)(=O)=O)cc1,scaled lipid accumulation score,[6],0.619
same,scaled lipid accumulation score,[1],0.187
CN(C)[C@@H]1C(O)=C(C(=O)NCN2CCCC2)C(=O)[C@@]2(O)C(O)=C3C(=O)c4c(O)cccc4[C@@](C)(O)[C@H]3C[C@@H]12,scaled lipid accumulation score,[1],≤ 0
CN(C)[C@@H]1C(O)=C(C(=O)NCN2CCCC2)C(=O)[C@@]2(O)C(O)=C3C(=O)c4c(O)cccc4[C@@](C)(O)[C@H]3C[C@@H]12 [Rolitetracycline],scaled lipid accumulation score,,≤ 0
CC(=O)N(OCc1ccccc1)[C@H]1c2cc(C#N)ccc2OC(C)(C)[C@H]1O,scaled lipid accumulation score,[1],≤ 0
N[C@@H]1CCN(O)C1=O,scaled lipid accumulation score,[1],≤ 0
CCCCCCCCCCCCCCCC(=O)NC[C@@H](C)O [R-Palmitoyl-(2-methyl) Ethanolamide],scaled lipid accumulation score,[5],≤ 0
COc1ccc2cc1Oc1ccc(cc1)C[C@@H]1c3c(cc4c(c3Oc3cc5c(cc3OC)CCN(C)[C@H]5C2)OCO4)CCN1C [Cepharanthine],scaled lipid accumulation score,[6],1.03 (active)
COc1ccc2cc1Oc1ccc(cc1)C[C@H]1c3c(cc4c(c3Oc3cc5c(cc3OC)CCN(C)[C@@H]5C2)OCO4)CCN1C [Cepharanthine] [listing 1 of 2 here],scaled lipid accumulation score,[1],0.944 (active)
COc1cc2c3cc1Oc1cc(ccc1O)C[C@@H]1c4c(cc(OC)c(O)c4Oc4ccc(cc4)C[C@@H]3N(C)CC2)CC[N+]1(C)C [Tubocurarine chloride],scaled lipid accumulation score,library stock concentration: 3.1 mM,≤ 0
COc1ccc2cc1Oc1ccc(cc1)C[C@H]1c3cc(c(OC)cc3CCN1C)Oc1c(OC)c(OC)cc3c1[C@H](C2)N(C)CC3 [Tetrandrine],scaled lipid accumulation score,,0.685
same,scaled lipid accumulation score,[6],0.783
same,scaled lipid accumulation score,[1],0.45
COc1ccc2cc1Oc1ccc(cc1)C[C@H]1c3c(cc4c(c3Oc3cc5c(cc3OC)CCN(C)[C@@H]5C2)OCO4)CCN1C [Cepharanthine] [listing 2 of 2 here],scaled lipid accumulation score,[1],0.689
COc1ccc2c(c1OC)C(=O)O[C@@H]2[C@H]1c2c(cc3c(c2OC)OCO3)CCN1C [Noscapine],scaled lipid accumulation score,,≤ 0
COc1ccc2c(c1OC)C(=O)O[C@@H]2[C@H]1c2c(cc3c(c2OC)OCO3)CCN1C [Noscapine hydrchloride],scaled lipid accumulation score,[1],≤ -0.055
COc1cc2c(c(OC)c1OC)-c1c(cc3c(c1OC)OCO3)CC(C)C(C)C2 (stereo not drawn) [Schisandrin B (Sch B)],scaled lipid accumulation score,[6],≤ 0
same,scaled lipid accumulation score,[1],≤ -0.001
COc1cc2c(cc1OC)[C@@H]1Cc3ccc(OC)c(OC)c3CN1CC2 [Rotundine],scaled lipid accumulation score,[6],≤ 0
same,scaled lipid accumulation score,[1],≤ 0
COc1ccc2cc1Oc1ccc(cc1)C[C@H]1c3cc(c(OC)cc3CCN1C)Oc1c(OC)c(OC)cc3c1[C@H](C2)N(C)CC3 [Tetrandine],scaled lipid accumulation score,library stock concentration: 8 mM,0.535
COc1ccc2c(c1OC)C(=O)O[C@@H]2[C@H]1c2c(cc3c(c2OC)OCO3)CCN1C [Noscapine hydrochloride],scaled lipid accumulation score,library stock concentration: 4.4 mM,0.008
same,scaled lipid accumulation score,[1],0.011 and 0.074
COc1cc2c3cc1Oc1c(OC)c(OC)cc4c1[C@@H](Cc1ccc(OC(=O)c5ccc([N+](=O)[O-])cc5)c(c1)Oc1ccc(cc1)C[C@@H]3N(C)CC2)N(C)CC4 [E6 berbamine],scaled lipid accumulation score,library stock concentration: 6.6 mM,0.933 (active)
